High-throughput results as filed in PubChem.
Rows were chosen to be rich in hits. Some 2.8% of all compounds tested hit in one or more screens of this group.
KKLEB tox = CF airway cell cytotoxicity counter-screen. KKLEB CF airway cells viability, ATPlite luminescence, overnight; stronger effect = lower value; cells stimulated with P. aeruginosa culture filtrate. activity change (cytotoxicity), % at 5 µM. actives 0.36% (n = 360,000);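 active = corrected activity change at or below -50% at 5 µM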
Shn3 inh set2 = reduces Shn3 3'UTR luciferase signal in osteoblasts. AID 588674. Clone20 osteoblast Shn3 3'UTR firefly luciferase, 24 h. actives 0.52% (n = 360,000). inhibition, % at 12.5 µM;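 active = mean inhibition of at least 75% with every replicate also reaching 75%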;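 note: 0% = median of neutral control wells and 100% = pilot-screen positive control compound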
HIF-2a inh = HIF-2a inhibition | actives 0.72% (n = 360,000) | inhibition, % at 18.8 µM | 786-0 RCC cells HIF-2a reporter, luciferase luminescence, overnight | AID 624352;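 active = inhibition of the luminescence signal of 40% or more relative to plate controls, in a single-dose primary screen at 18.75 µM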
CF NFkB block = cystic fibrosis NF-kB activation inhibition; KKLEB NF-kB-GFP reporter, PAF-induced, GFP fluorescence overnight; inhibition, % at 5 µM; actives 0.86% (n = 360,000); AID 588850;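 active = at least 50% inhibition at 5 µM, scaled per plate between neutral and stimulator controls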;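 note: PAF is a Pseudomonas aeruginosa culture filtrate used as stimulus; plate controls were PAF-stimulated DMSO wells for no effect and unstimulated DMSO wells for full effect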
Peg3 prom inh = Peg3 promoter activity inhibition | AID 588405 | actives 1.7% (n = 360,000) | HeLa PEG-Prom luciferase reporter, luminescence, overnight | inhibition, % at 20 µM;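 active = inhibition of at least 50% at 20 µM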
MITF TRPM1 inh = MITF TRPM1 promoter inhibition in SK-MEL-5 cells; SK-MEL-5 TRPM1 promoter luciferase, 24 h; inhibition, % at 12.5 µM; actives 0.83% (n = 330,000); AID 488899;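 active = mean inhibition across replicates of 60% or more, whatever share of single replicates reaches that level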
* = called active by the depositor.

Screening Cc1cc(NC(=O)CCCN2C(=O)/C(=C/c3cccs3)SC2=S)no1 returned KKLEB tox -14, Shn3 inh set2 -2, HIF-2a inh 22, CF NFkB block 18, Peg3 prom inh 38 and MITF TRPM1 inh 11.
Screening CCOC(=O)c1ccc(NC(=O)c2nc[nH]c2C(=O)NCCCCCNC(=O)OC(C)(C)C)cc1 returned KKLEB tox -16, Shn3 inh set2 0, HIF-2a inh -1, CF NFkB block 20, Peg3 prom inh 70* and MITF TRPM1 inh 6.
Screening CN1/C(=C\C(=O)c2cccnc2)C(C)(C)c2ccccc21 returned KKLEB tox -8, Shn3 inh set2 -27, HIF-2a inh -63, CF NFkB block -1, Peg3 prom inh -56 and MITF TRPM1 inh -20.
For CCOC(=O)c1cc2sccc2n1CC(=O)N1c2ccccc2CC1C (stereo not drawn) the results were KKLEB tox 6, Shn3 inh set2 -5, HIF-2a inh 14, CF NFkB block 2, Peg3 prom inh 72* and MITF TRPM1 inh 63*.
Screening NS(=O)(=O)c1ccc(N=Nc2c(-c3ccccc3)[nH]n(-c3nc(-c4ccccc4)cs3)c2=O)cc1 returned KKLEB tox 11, Shn3 inh set2 32, HIF-2a inh -48, CF NFkB block 27, Peg3 prom inh 71* and MITF TRPM1 inh -31.
For CCOC(=O)N1CCN(S(=O)(=O)c2ccc(C(=O)Nc3sc4c(c3C(N)=O)CCN(CC)C4)cc2)CC1 the results were KKLEB tox -7, Shn3 inh set2 21, HIF-2a inh -8, CF NFkB block 22, Peg3 prom inh 76* and MITF TRPM1 inh 21.
COc1cccc(C(=O)Nc2ccc3c(cc2=O)[C@@H](NC(C)=O)CCc2cc(OC)c(OC)c(OC)c2-3)c1 was read as KKLEB tox -11, Shn3 inh set2 16, HIF-2a inh 37, CF NFkB block 38, Peg3 prom inh 22 and MITF TRPM1 inh 62*.
CSc1ccc2c(c1)N(CCC1CCCCN1C)c1ccccc1S2 (stereo not drawn) was read as KKLEB tox -9, Shn3 inh set2 -6, HIF-2a inh -19, CF NFkB block 29, Peg3 prom inh 99* and MITF TRPM1 inh -6.
For CC(C)C[C@]1(c2ccccc2)ON(c2ccccc2C(F)(F)F)C1=O the results were KKLEB tox 5, Shn3 inh set2 -2, HIF-2a inh 25, CF NFkB block -8, Peg3 prom inh 33 and MITF TRPM1 inh 1.
Screening CCOC(=O)C1CCN(C(=O)c2sc3nc(C)nc(N4CCC(C)CC4)c3c2C)CC1 returned KKLEB tox -10, Shn3 inh set2 88*, HIF-2a inh 23, CF NFkB block 23, Peg3 prom inh 9 and MITF TRPM1 inh 0.
Screening COc1ccc(NC(=O)/C(Cl)=C(/Cl)S(=O)Cc2ccccc2Cl)cn1 (stereo not drawn) returned MITF TRPM1 inh 98*.
`CCCN(CC(=O)Nc1ccccc1C)C(=O)COc1c(C)cccc1C` gave KKLEB tox -7, Shn3 inh set2 -20, HIF-2a inh -12, CF NFkB block 4, Peg3 prom inh 2 and MITF TRPM1 inh 3.
Cc1cccc(-n2c(SCC(=O)N3CCCC3)nc3n[nH]c(C)c3c2=N)c1 was read as KKLEB tox -11, Shn3 inh set2 15, HIF-2a inh 0, CF NFkB block 15, Peg3 prom inh 33 and MITF TRPM1 inh 29.
O=C(N/N=C/c1ccccc1C(=O)O)c1cccc(S(=O)(=O)N2CCOCC2)c1 was read as KKLEB tox 29, Shn3 inh set2 4, HIF-2a inh 11, CF NFkB block -32, Peg3 prom inh -18 and MITF TRPM1 inh 4.
`CC1=C([N+](=O)[O-])C(c2cccc(Br)c2)C2=C(N1)c1ccccc1C2=O` (stereo not drawn) gave KKLEB tox -56*, Shn3 inh set2 13, HIF-2a inh 17, CF NFkB block 35, Peg3 prom inh 38 and MITF TRPM1 inh 61*.
For COc1ccc(-n2nc3c(N4CCC(C(=O)NCCc5ccccc5C)CC4)nnc(C)c3c2C)cc1 the results were KKLEB tox 0, Shn3 inh set2 78, HIF-2a inh 0, CF NFkB block -3, Peg3 prom inh 103* and MITF TRPM1 inh 89*.
CCOC(=O)c1[nH]c2cc3c(cc2c1NC(=O)CN1CCCC1)OCO3 was read as KKLEB tox -6, Shn3 inh set2 16, HIF-2a inh 12, CF NFkB block 11, Peg3 prom inh 6 and MITF TRPM1 inh 0.
For CC1=C(C(=O)N(C(C)C)C(C)C)CC(CC(=O)NC2CCCC2)C(=O)N1Cc1ccc(C(C)(C)C)cc1 (stereo not drawn) the results were KKLEB tox -2, Shn3 inh set2 5, HIF-2a inh 1, CF NFkB block -8 and Peg3 prom inh 10.
Screening O=C1c2cccc3c([N+](=O)[O-])ccc(c23)C(=O)N1CCc1ccccn1 returned KKLEB tox 13, HIF-2a inh -44, CF NFkB block -11, Peg3 prom inh 92* and MITF TRPM1 inh 20.
Screening Cc1nc2c(-c3ccc(F)cc3)cnn2c(N)c1-c1ccccc1 returned KKLEB tox -54*, Shn3 inh set2 -4, HIF-2a inh 25, CF NFkB block -1, Peg3 prom inh -10 and MITF TRPM1 inh -1.
For Cc1nnc(Sc2cc(NCCCO)c([N+](=O)[O-])c3nonc23)s1 the results were KKLEB tox 6, Shn3 inh set2 28, HIF-2a inh 32, CF NFkB block -7, Peg3 prom inh 56* and MITF TRPM1 inh 75*.
`Cc1ccc2nc(C)cc(C(=O)OCC(=O)Nc3cccnc3Cl)c2c1` gave KKLEB tox -13, Shn3 inh set2 -13, HIF-2a inh 2, CF NFkB block 6, Peg3 prom inh 7 and MITF TRPM1 inh 3.
O=C(CSc1nc(=O)n(CCCN2CCOCC2)c2c1CCCC2)Nc1cccc(Cl)c1 was read as KKLEB tox -6, Shn3 inh set2 1, HIF-2a inh 3, CF NFkB block -7, Peg3 prom inh 23 and MITF TRPM1 inh 6.
For Cc1ccccc1Cn1ccc(NC(=O)c2cnn3c(C(F)(F)F)cc(-c4ccco4)nc23)n1 the results were KKLEB tox 0, Shn3 inh set2 19, HIF-2a inh 0, CF NFkB block 28, Peg3 prom inh 51* and MITF TRPM1 inh 2.
`COc1ccccc1-c1nc(-c2ccccn2)no1` gave KKLEB tox -29, Shn3 inh set2 7, HIF-2a inh 43*, CF NFkB block -27, Peg3 prom inh 47 and MITF TRPM1 inh 45.
`O=C(c1ccco1)N1CCN(c2ncnc3scc(-c4cccs4)c23)CC1` gave KKLEB tox -4, Shn3 inh set2 39, HIF-2a inh 0, CF NFkB block 26, Peg3 prom inh 53* and MITF TRPM1 inh 16.
For CCCCn1c(N)c(N(CC(C)C)C(=O)CSc2ccccc2C)c(=O)[nH]c1=O the results were KKLEB tox -6, Shn3 inh set2 -1, HIF-2a inh 7, CF NFkB block 10, Peg3 prom inh 2 and MITF TRPM1 inh -1.
